From PubChem BioAssay
IMPase cell inh – cell-permeable inhibitors of inositol monophosphatase (IMPase); P97697; CHO-M1 cells, IP1 accumulation, HTRF TR-FRET ratio; inhibition (IP1 accumulation), % at 46.1 µM; 120,000 tested, under 10 active; AID 901; active = well fitted curve in the direction sought with a large enough effect in the signal ratio, not every such curve was filed as active; inconclusive = small, poorly fitted or top-dose-only effect, or a change in a side signal; inactive = no such curve, though single readings can be large or run the other way; the % refers to the signal ratio;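 note: cells stimulated with carbachol in lithium chloride buffer; plate controls were DMSO basal wells for no effect and reference inhibitor wells for full effect; higher means more IMPase inhibition seen as more IP1 and lower FRET ratio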
Target sequence (P97697 whole entry, looked up): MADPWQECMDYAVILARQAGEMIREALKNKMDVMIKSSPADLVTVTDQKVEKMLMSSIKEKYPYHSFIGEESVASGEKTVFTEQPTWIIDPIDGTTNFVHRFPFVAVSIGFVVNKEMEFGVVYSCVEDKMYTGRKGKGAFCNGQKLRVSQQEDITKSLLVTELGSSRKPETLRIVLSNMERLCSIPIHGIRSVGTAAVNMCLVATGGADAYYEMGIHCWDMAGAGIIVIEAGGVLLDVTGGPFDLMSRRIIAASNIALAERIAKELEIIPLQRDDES
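CHO-M1, 2000 cells/well, cultured 16–30 h; cpd up to 46 uM; carbachol (50 uM solution, stimulation buffer w/ 50 mM LiCl, pH 7.4), 30 min 37C; IP-One TR-FRET, 10 min RT; Ex 320/Em 665, 620; Hill-fit AC50.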
PNC assembly inh – inhibitors of perinucleolar compartment assembly | PC3M PTB-GFP, PNC prevalence imaging, 16 h; stronger effect = lower value | 140,000 compounds, 3.1% hits | AID 2417 | activity change (PNC), negative = inhibition, % at 10 µM;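 active = readout at or below -70, meaning at least 70% loss of cells showing the perinucleolar compartment, a nuclear body marking cancer cells; inconclusive = readout between -30 and a set limit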;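 note: plate controls were DMSO wells for no effect and camptothecin positive control wells for full effect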
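Read-out is percentage of cells bearing a perinucleolar compartment, from automated 20x imaging of fixed, Hoechst-stained PC3M PTB-GFP cells. Cells were seeded 4 h, then exposed 16 h to compound (23 nl of library stock) in duplicate plates.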
ALOX12 inhib – blocks human 12-lipoxygenase activity; P18054; purified 12-hLO, xylenol orange hydroperoxide absorbance; Potency, µM (highest dose often 57.1 µM), for the others: at the highest dose activity change, negative = inhibition, hits mostly inhibitors; 150,000 compounds, 0.12% hits; AID 1452; note: potency is the fitted concentration of half-maximal effect; nearly all actives have a fitted effect of over 55% in size
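Purified human 12hLO (150 nM), preincubated 15 min with compound, then 40 uM arachidonic acid for 30 min, room temperature, Hepes pH 7.0 with 0.01% Triton X-100. Hydroperoxide detected by ferrous iron/xylenol orange; 573/405 nm absorbance ratio gives reaction progress.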
ALOX15B inhib – inhibitors of human 15-lipoxygenase 2 (ALOX15B); 110,000 compounds, 0.56% hits; O15296; purified 15hLO-2, xylenol orange hydroperoxide absorbance; Potency, µM (doses to about 57.1 µM), for inactives: at the highest dose activity change, negative = inhibition, hits mostly inhibitors; note: potency is the fitted concentration of half-maximal effect; nearly all actives have a fitted effect of over 60% in size
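Screening format was qHTS against 50 nM purified 15hLO-2 in Hepes pH 7.5 with detergent. Activity follows hydroperoxide formation from 45 uM arachidonic acid, measured as 573:405 nm absorbance ratio of the ferric-xylenol orange complex.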
IMPase Li cell – cell-permeable IMPase inhibitors with lithium potentiation | CHO-M1 cells, IP1 TR-FRET (IP-One), carbachol + lithium | Potency, µM (top dose mostly 59.4 µM), for the others: at the top dose activity, negative = IMPase inhibition, actives largely listed as inhibitors | 210,000 compounds, 0.35% hits | AID 1457;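 note: IP1 builds up when IMPase is blocked and the TR-FRET signal falls; potency is the fitted concentration of half-maximal effect; plate controls were basal vehicle for no effect and high inhibitor control for full effect; nearly all actives have a fitted effect of over 50% in size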
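CHO cells stably expressing M1 receptor (2000/well, cultured 16–30 h) treated 30 min at 37C with compound plus low lithium. Cytosolic IP1 by TR-FRET (665/620 ratio and 620 channel) after 10 min lysis; AC50 by Hill fit.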
HPGD inh – blocks human HPGD enzyme activity; 150,000 compounds, 4.3% hits; P15428; purified HPGD, NADH fluorescence kinetic, PGE2 substrate; Potency, µM, inactives show at the highest dose activity change, negative = inhibition, usual class: inhibitors; active = well fitted inhibition curve with a large enough effect, not every such curve was filed as active; inconclusive = small, poorly fitted or top-dose-only effect, or another doubt; inactive = no such curve, though single readings can be large or run the other way; note: potency is the fitted concentration of half-maximal effect
Target sequence (P15428 whole entry, looked up): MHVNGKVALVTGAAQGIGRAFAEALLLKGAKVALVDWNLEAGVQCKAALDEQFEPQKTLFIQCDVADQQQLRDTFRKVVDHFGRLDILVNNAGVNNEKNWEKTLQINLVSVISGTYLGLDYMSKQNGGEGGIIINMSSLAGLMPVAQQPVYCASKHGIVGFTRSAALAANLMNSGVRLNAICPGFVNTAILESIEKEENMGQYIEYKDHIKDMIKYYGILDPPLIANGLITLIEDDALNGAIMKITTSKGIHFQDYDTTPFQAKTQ
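NADH formation kinetics: reaction with 30 uM PGE2 and 1 mM NAD+ (final), 20 nM enzyme, Tris-HCl pH 8 with Tween 20, after 15 min compound preincubation at room temperature. Fluorescence change, last versus first of five reads.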
The depositor's hits bear a star; ? = inconclusive; . = no result shown; [ ] = dose if it differs, or a comment. Sampled rows, rich in hits. Any-hit rate of the full collection: about 5.4%. Unless noted, calls come from the whole dose curve; as a rule, active = well fitted curve in the direction sought with a large enough effect; inconclusive = small, poorly fitted or top-dose-only effect, or another doubt; inactive = no such curve, though single readings can be large; an effect the other way counts as inactive or inconclusive. Unless noted, % is set by controls: 0 for no effect and ±100 for the full control effect.

SMILES | IMPase cell inh | PNC assembly inh | ALOX12 inhib | ALOX15B inhib | IMPase Li cell | HPGD inh
c1coc(-c2nc(-c3ccco3)c(-c3ccco3)nc2-c2ccco2)c1 | 4 | -23 | ? | -26% | -7%[38.3 µM] | ?
Cc1nn(-c2ccccc2)c(Cl)c1C(=O)Nc1nnc(C2CCCC2)s1 | 7 | -85* | -6% | 4% | 17%[38.3 µM] | -19%
Oc1ccccc1-c1cc(-c2ccccc2Cl)[nH]n1 | 8 | -23 | ? | 8% | -3%[38.3 µM] | 14µM*
CSc1sc(C)cc1/C=N/O | . | 39 | -2% | . | -7% | 16µM*
CCCCc1nc2ccccc2n1CC(=O)N(COCC)c1c(C)cccc1CC | -1 | . | . | . | . | .
Cl/C(=C\n1cncn1)c1ccc(Cl)cc1Cl | -2 | . | -14% | -17% | 14% | 14µM*
S=c1[nH]nc(Cc2ccccc2)n1-c1cccc2ccccc12 | . | 14 | -11% | . | -6% | 16µM*
CC(=O)Nc1ccc(-c2cc(-c3ccc(NC(C)=O)cc3)nc(-c3ccccc3)n2)cc1 | 3 | 19 | 5% | -19% | 32µM* | ?
Cc1cc(C)cc(NC(=O)CCNS(=O)(=O)c2ccc3c(c2)oc(=O)n3C)c1 | -8 | -100* | -2% | . | 9% | -6%
CN1CCN(CCCBr)CC1 | . | . | 1%[11.4 µM] | -7%[11.4 µM] | 6% | -3%
COc1cc2cc3c4c(cc(OC)c(OC)c4c2cc1OC)CCN3C | 21 | . | ? | 13µM* | 54% | ?
Cc1c(NC(=O)CSc2ccc(Cl)cc2)cccc1-c1nc2cc(Cl)ccc2o1 | . | -113* | 0% | . | -15% | -12%
Cc1cccc(N2CCN(C(=O)CCn3c(=O)[nH]c4ccccc4c3=O)CC2)c1C | -1 | 8 | -6% | 4% | 9%[38.3 µM] | -14%
CCOC(=O)c1c(-c2ccccc2Cl)csc1NC(=O)CSc1nc(C)cc(=O)[nH]1 | . | 41 | -2% | . | 2% | 14µM*
CCc1cc(-c2n[nH]c(=S)n2-c2cccc(C)c2)cs1 | 2 | -21 | ? | ? | 30%[38.3 µM] | ?
Cc1ccc(NC2(c3ccccc3)C(=O)c3ccccc3C2=O)cc1F | 5 | . | . | . | . | .
CCN(CC)C(=O)c1ccc2nc(-c3ccccc3)c(-c3ccccc3)nc2c1 | 0 | ? | -2% | . | 31% | ?
NC1=N[C@H](c2ccc(Cl)cc2)N(c2ccc(S(=O)(=O)Nc3ncccn3)cc2)C(N)=N1 | . | . | 0%[11.4 µM] | -6%[11.4 µM] | -6% | -4%
COc1ccc(-c2cc(C(=O)NCCc3ccc(OC)c(OC)c3)c3ccccc3n2)cc1 | -12 | . | . | . | . | .
O=C(Cc1ccccc1)Nc1ccccc1C(=O)Nc1ccccc1 | . | -120* | -2% | . | 17% | ?
O=C(c1ccc(Cc2nc3ccccc3[nH]2)cc1)N1CCOCC1 | . | . | -2% | . | . | -7%
CCCCOc1ccccc1C1C(C(=O)OC)=CN(CC)C=C1C(=O)OC | 0 | 28 | 0% | -2% | -3%[38.3 µM] | ?
COc1cc(C2c3c(n[nH]c3C)C(=O)N2c2ccc(Br)cc2)ccc1O (stereo not given) | 1 | 32 | -7% | -11% | 21%[38.3 µM] | -7%
CCOC(=O)N1CCN(S(=O)(=O)c2ccc(OCC)c3ccccc23)CC1 | 7 | 18 | -11% | 12% | 14%[38.3 µM] | 28µM*
CCOC(=O)CSc1nc2nc(C)cc(C)n2n1 | -11 | 28 | -5% | -3% | 30%[38.3 µM] | -5%
O=C(O)CSc1nc(-c2ccccc2)nc2c1oc1ccccc12 | 1 | 1 | -5% | -15% | -16%[38.3 µM] | ?
CCCOc1ccc(N2C(=O)CC(N(CCC)C(=O)CCC(=O)O)C2=O)cc1 (stereo not given) | 3 | -23 | 3% | -6% | 25%[38.3 µM] | -9%
Cc1cc([N+](=O)[O-])nn1CCCC(=O)Nc1sc2c(c1C(N)=O)CCC(C)C2 (stereo not given) | . | -13 | -1% | . | 2% | 16µM*
O=C(NC(Nc1nc2ccc([N+](=O)[O-])cc2s1)(C(F)(F)F)C(F)(F)F)c1ccccc1Cl | 15 | -119* | ? | . | 22% | -2%
